According to the supplement of paper PMC10849652:
The full data set covers some 8,800 targets. This sample favours those with a hit. About 0.5% of all pairs of compound and target were hits. Unmarked numbers belong to inactive results.

Assays:
Assay in all cases: log2 fold change, soluble protein after heating vs DMSO (PISA); higher = thermal stabilisation; K562 lysate, 10 uM; active = over 0.2 and 3.5 SD of the protein, either way, in both replicates (recomputed)
vemurafenib = compound: CCCS(=O)(=O)Nc1ccc(F)c(C(=O)c2c[nH]c3ncc(-c4ccc(Cl)cc4)cc23)c1F [vemurafenib]
How it was run: (§1)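 K562 pellets were dounce-homogenised in PBS pH 7.4 with 1 mM MgCl2, and the crude extract at 1 mg/mL protein was treated with 10 μM compound for 30 min. Aliquots were heated for 3 min across 48°C-58°C, pooled, and brought to 0.5% NP-40 at 4°C; soluble protein was the supernatant after 21,000xg for 90 min. Soluble protein was quantified by TMTpro 16plex LC-MS/MS with channel sums equalised, and reported as log2 fold change in thermal stability against DMSO controls, with values from duplicates.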

[1] = compound: CCCS(=O)(=O)Nc1ccc(F)c(C(=O)c2c[nH]c3ncc(Cl)cc23)c1F
How it was run: as §1

barasertib = compound: CCN(CCCOc1ccc2c(Nc3cc(CC(=O)Nc4cccc(F)c4)[nH]n3)ncnc2c1)CCOP(=O)(O)O [barasertib]
How it was run: as §1

[2] = compound: CC[C@@H]1C(=O)N(C)c2cnc(Nc3ccc(C(=O)NC4CCN(C)CC4)cc3OC)nc2N1C1CCCC1
How it was run: as §1

volasertib = compound: CC[C@@H]1C(=O)N(C)c2cnc(Nc3ccc(C(=O)N[C@H]4CC[C@H](N5CCN(CC6CC6)CC5)CC4)cc3OC)nc2N1C(C)C [volasertib]
How it was run: as §1

[3] = compound: CCn1c(C(=O)N(C2CC2)C2CC2)cc2c3c(ncn3C)c(Nc3cc(C)n(C)n3)nc21
How it was run: as §1

[4] = compound: CCn1cc(-c2ccnc3[nH]c(-c4cccc(CN(C)C)c4)cc23)c(-c2ccc(NC(=O)N(C)C)cc2)n1
How it was run: as §1

[5] = compound: CN1CCC(CNc2ccc3ncc(-c4cccc(OC(F)(F)F)c4)n3n2)CC1
How it was run: as §1

saracatinib = compound: CN1CCN(CCOc2cc(OC3CCOCC3)c3c(Nc4c(Cl)ccc5c4OCO5)ncnc3c2)CC1 [saracatinib]
How it was run: as §1

sotrastaurin = compound: CN1CCN(c2nc(C3=C(c4c[nH]c5ccccc45)C(=O)NC3=O)c3ccccc3n2)CC1 [sotrastaurin]
How it was run: as §1

Sequence of UniProt Q96NW7 (Q96NW7 whole entry, looked up): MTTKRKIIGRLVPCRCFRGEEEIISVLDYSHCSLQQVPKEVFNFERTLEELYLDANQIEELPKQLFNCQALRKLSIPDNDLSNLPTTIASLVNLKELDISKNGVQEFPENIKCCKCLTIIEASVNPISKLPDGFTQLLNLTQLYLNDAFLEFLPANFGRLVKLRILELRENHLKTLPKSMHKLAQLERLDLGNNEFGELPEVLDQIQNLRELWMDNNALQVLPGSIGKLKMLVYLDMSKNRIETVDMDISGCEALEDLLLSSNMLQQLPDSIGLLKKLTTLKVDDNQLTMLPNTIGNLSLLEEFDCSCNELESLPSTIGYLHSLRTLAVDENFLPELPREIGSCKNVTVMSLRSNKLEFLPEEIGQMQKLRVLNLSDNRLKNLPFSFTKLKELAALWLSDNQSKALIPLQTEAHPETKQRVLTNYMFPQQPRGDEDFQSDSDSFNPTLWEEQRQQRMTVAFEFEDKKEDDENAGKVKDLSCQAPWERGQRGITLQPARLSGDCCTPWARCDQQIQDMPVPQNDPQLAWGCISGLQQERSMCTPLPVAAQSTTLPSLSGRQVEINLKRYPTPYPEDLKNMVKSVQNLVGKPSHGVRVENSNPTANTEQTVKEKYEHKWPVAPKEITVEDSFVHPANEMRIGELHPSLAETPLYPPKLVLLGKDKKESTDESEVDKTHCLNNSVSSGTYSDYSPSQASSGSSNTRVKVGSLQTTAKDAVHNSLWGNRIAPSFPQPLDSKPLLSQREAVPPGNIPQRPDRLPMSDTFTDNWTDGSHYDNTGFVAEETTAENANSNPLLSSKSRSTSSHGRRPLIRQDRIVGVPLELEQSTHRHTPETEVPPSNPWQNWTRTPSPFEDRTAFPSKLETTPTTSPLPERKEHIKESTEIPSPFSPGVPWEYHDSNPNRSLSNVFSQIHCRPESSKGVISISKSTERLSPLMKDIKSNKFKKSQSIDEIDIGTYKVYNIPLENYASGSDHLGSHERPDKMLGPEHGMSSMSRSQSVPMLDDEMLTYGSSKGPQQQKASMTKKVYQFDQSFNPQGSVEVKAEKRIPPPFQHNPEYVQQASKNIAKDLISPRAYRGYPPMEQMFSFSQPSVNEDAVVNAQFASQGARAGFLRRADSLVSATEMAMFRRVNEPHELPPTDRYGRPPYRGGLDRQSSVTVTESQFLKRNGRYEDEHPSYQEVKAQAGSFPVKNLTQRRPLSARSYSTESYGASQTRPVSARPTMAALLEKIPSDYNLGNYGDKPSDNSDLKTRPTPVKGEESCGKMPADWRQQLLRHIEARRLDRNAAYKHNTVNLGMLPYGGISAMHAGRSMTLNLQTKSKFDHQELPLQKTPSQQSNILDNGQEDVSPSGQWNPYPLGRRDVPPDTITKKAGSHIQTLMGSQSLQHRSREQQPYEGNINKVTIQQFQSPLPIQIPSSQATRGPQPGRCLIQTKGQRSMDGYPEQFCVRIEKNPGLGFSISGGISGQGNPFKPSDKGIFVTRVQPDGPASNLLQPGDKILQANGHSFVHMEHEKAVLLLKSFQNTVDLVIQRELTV
Sequence of UniProt O95819 (O95819 whole entry, looked up): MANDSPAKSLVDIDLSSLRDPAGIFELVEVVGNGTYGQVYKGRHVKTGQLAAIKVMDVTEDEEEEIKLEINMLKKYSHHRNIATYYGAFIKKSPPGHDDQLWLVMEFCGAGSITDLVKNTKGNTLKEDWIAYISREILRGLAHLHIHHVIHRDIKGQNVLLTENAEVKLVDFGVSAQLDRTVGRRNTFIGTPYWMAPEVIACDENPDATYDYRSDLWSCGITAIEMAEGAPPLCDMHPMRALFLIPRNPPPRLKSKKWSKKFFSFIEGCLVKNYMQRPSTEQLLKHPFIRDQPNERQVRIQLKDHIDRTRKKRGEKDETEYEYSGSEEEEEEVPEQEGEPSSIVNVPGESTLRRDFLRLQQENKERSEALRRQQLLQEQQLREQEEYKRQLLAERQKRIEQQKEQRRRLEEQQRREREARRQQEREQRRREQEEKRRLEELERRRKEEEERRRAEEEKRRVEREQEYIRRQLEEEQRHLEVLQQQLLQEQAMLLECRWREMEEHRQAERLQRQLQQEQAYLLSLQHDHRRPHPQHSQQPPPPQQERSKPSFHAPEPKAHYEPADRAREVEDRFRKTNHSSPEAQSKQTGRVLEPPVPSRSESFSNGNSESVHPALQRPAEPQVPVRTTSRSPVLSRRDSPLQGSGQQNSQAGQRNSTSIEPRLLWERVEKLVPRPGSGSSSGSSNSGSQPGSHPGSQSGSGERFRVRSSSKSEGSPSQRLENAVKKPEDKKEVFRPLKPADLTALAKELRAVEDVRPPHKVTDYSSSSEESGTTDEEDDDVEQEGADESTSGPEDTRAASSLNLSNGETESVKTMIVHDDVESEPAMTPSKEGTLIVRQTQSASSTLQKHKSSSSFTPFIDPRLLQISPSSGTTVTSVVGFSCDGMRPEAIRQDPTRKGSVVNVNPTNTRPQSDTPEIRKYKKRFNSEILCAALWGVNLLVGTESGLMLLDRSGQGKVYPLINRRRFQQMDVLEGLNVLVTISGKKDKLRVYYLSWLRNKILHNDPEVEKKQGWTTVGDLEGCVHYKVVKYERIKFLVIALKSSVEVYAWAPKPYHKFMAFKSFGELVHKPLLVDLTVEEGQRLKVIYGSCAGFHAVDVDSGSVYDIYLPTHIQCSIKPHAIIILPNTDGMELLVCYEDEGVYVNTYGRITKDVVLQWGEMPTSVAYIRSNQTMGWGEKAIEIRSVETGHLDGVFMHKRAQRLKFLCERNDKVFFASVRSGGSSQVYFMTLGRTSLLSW
Sequence of UniProt Q8IWC1 (Q8IWC1 whole entry, looked up): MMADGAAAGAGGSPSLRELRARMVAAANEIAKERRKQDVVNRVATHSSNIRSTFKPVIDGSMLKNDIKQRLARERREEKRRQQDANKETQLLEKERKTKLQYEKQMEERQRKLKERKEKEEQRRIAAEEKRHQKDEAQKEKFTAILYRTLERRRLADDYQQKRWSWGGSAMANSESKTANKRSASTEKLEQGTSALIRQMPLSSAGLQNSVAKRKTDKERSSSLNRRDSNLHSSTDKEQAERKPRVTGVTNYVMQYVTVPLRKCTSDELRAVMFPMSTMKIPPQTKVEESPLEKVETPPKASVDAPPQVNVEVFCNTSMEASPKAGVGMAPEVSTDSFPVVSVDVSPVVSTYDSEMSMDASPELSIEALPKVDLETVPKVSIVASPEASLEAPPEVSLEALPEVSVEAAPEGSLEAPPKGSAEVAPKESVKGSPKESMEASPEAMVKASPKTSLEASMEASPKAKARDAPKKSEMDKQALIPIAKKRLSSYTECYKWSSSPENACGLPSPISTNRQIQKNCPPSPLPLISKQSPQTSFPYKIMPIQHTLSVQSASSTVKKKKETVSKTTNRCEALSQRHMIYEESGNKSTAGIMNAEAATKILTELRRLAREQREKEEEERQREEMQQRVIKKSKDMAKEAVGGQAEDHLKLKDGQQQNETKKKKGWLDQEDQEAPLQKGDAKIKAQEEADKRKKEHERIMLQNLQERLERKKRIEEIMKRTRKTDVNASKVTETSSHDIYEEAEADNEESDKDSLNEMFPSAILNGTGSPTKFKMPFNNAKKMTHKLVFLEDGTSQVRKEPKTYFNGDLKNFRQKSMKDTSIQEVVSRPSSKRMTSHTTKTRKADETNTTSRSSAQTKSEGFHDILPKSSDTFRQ
Sequence of UniProt Q96G25 (Q96G25 whole entry, looked up): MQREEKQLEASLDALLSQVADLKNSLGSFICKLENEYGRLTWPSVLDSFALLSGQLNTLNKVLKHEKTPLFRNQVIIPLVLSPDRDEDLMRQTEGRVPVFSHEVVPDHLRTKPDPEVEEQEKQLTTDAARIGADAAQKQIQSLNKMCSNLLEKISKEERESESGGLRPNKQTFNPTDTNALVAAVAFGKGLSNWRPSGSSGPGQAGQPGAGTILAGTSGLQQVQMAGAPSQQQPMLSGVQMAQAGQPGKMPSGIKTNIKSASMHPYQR
Sequence of UniProt Q8IVT5 (Q8IVT5 whole entry, looked up): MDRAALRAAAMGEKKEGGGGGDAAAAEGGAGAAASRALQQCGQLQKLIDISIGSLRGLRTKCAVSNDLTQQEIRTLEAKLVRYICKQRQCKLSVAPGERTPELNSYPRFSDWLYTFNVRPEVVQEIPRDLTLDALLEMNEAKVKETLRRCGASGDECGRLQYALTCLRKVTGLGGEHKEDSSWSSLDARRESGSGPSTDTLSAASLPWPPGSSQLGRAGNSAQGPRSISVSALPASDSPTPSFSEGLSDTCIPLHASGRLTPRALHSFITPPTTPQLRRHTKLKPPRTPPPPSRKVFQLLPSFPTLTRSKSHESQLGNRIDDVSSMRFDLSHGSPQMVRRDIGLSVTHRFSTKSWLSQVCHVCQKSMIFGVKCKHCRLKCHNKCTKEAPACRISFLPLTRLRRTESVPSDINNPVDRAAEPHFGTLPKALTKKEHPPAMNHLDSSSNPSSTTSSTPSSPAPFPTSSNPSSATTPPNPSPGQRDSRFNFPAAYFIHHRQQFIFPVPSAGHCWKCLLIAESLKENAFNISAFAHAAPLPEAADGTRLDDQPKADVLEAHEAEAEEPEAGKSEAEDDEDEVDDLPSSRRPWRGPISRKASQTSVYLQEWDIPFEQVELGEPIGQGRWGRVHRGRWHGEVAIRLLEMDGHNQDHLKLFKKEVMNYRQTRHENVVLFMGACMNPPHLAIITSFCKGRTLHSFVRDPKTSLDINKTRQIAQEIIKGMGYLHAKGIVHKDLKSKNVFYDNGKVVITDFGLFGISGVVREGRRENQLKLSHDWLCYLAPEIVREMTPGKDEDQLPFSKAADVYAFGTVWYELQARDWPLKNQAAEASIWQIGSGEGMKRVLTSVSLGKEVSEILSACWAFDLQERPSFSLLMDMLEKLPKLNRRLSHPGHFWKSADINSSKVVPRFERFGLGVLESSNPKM
Sequence of UniProt A9UHW6 (A9UHW6 whole entry, looked up): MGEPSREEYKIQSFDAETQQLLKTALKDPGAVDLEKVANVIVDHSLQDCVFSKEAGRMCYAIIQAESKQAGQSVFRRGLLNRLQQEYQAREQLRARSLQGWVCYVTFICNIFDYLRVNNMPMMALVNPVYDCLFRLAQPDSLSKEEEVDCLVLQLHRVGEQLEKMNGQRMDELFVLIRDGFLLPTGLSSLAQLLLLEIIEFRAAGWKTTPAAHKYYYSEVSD

Target	log2 fold change (vemurafenib)	log2 fold change [1]	log2 fold change (barasertib)	log2 fold change [2]	log2 fold change (volasertib)	log2 fold change [3]	log2 fold change [4]	log2 fold change [5]	log2 fold change (saracatinib)	log2 fold change (sotrastaurin)
LRPPRC (UniProt H7C3W8)	0.566	–	–	–	–	–	–	–	–	–
MAP2K4 isoform 2 (UniProt P45985)	0.601 (active)	0.243	0.09	-0.127	-0.01	0.04	0.936 (active)	-0.063	-0.063	0.002
KIF4B (UniProt Q2VIQ3)	-0.026	0.047	-0.015	-0.102	-0.003	0.009	0.007	-0.073	-0.002	-0.01
MAPK9 (UniProt P45984)	-0.016	-0.002	-0.025	-0.063	0.006	-0.007	0.084	-0.15	0.002	-0.031
MAP4K4 isoform 3 (UniProt O95819)	-0.185	-0.119	-0.029	-0.071	0.011	-0.011	0.169	-0.158	0.082	–
LSS (UniProt P48449)	0.016	-0.009	0.044	-0.078	0.434 (active)	-0.009	-0.09	0.123	-0.043	0
KIFC1 (UniProt Q9BW19)	-0.008	0.037	0.002	0.006	-0.084	-0.031	-0.045	-0.031	0.021	0.071
LETM1 (UniProt O95202)	0.029	0.005	-0.015	-0.012	0.01	-0.015	0.08	-0.287 (active)	-0.002	-0.014
KRR1 (UniProt Q13601)	0.057	0.01	0.026	0.065	-0.015	0.023	-0.006	-0.026	0.003	-0.021
KLC1 isoform 6 (UniProt Q07866)	0.003	0.004	-0.002	0.012	-0.04	0	0.019	-0.063	0.015	-0.011
MAP4 (UniProt E7EVA0)	-0.019	0.01	0.04	0.125	-0.021	-0.141	-0.024	0.029	0.024	-0.008
MBOAT2 (UniProt Q6ZWT7)	0.02	-0.01	0.121	0.159	-0.103	-0.015	-0.251	0.026	0.045	0.284
LRRC7 (UniProt Q96NW7)	0.112	-0.024	0.062	0.056	0.047	-0.008	-0.033	-0.043	-0.044	-0.012
MAPK3 (UniProt P27361)	0.013	-0.024	-0.026	0.01	-0.011	-0.031	0	0.026	0	-0.017
MACROD1 (UniProt Q9BQ69)	0.016	0.043	-0.002	0.033	-0.015	-0.012	-0.043	-0.014	0.008	0.002
MAP7D3 (UniProt Q8IWC1)	-0.153	-0.039	-0.031	-0.056	0.018	0.029	-0.053	-0.006	-0.019	-0.024
MINK1 (UniProt Q8N4C8)	-0.096	-0.107	-0.017	-0.012	0.022	0.076	-0.033	-0.09	0.007	0.079
MARK2 (UniProt E9PC69)	0.015	-0.005	0.027	0	0.028	-0.015	-0.013	-0.22	0.021	-0.026
MAP2K1 (UniProt Q02750)	0.056	0.194	0.022	-0.043	-0.051	-0.057	0.281	-0.041	0.032	0.015
LZTS1 (UniProt Q9Y250)	-0.047	-0.034	0.218	0.042	0.074	-0.53	0.493	-0.132	0	-0.116
KNSTRN (UniProt Q9Y448)	-0.012	0.021	0.022	0.01	0.004	0.086	0.063	-0.095	0.009	-0.03
MAPK1 (UniProt P28482)	-0.022	-0.072	-0.015	-0.013	-0.009	0.004	0.004	-0.023	0.002	-0.007
KSR1 (UniProt Q8IVT5)	0.021	0.049	-0.022	-0.009	0.016	0.009	0.187	-0.056	-0.003	-0.065
MIPEP (UniProt Q99797)	-0.026	0.004	0.006	-0.053	-0.029	0.029	-0.05	-0.015	0.001	-0.042
MICB, A0A140T979	-0.054	0.098	0.039	0.223	-0.072	-0.084	-0.05	0.066	0.019	0.096
MIF (UniProt P14174)	0.025	-0.047	-0.02	0	-0.025	0.021	-0.274	0.084	0.002	0.002
MIF4GD isoform 3 (UniProt A9UHW6)	0.016	0.009	0.051	-0.019	-0.012	0.037	0.028	0.015	0.02	0.017
MAP2K5 (UniProt Q13163)	0.207	0.302	0.019	-0.148	-0.311	-0.144	0.15	-0.029	-0.079	0.014
MED8 isoform 2 (UniProt Q96G25)	-0.022	0.018	0.081	-0.051	-0.003	0.013	0.214	-0.092	-0.002	0.091
MPZL1 (UniProt O95297)	0.037	0.001	0.024	0.057	0.035	0.027	0.262 (active)	-0.052	0.045	-0.022
